Data on five compounds can be found in PubChem BioAssay.

Active and inactive are the calls of the source.

Test [1] can be described thus: optical density shifts of acrAB sulA E. coli – strain DRC41, OD650, 48 h, E. coli filamentation inducer project, primary screen (AID 1152).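 Also: E. coli MC1000 strain DRC41 lacking acrAB efflux pump and sulA.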 The conditions noted are these: higher = more signal, called active from +8 up or from −8 down.
Test [2] in a line: probe aLefty1 binding on compound microarray – biochemical, small-molecule microarray, 635/667 nm fluorescence, primary screen (AID 1153).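 Also: score merges spot fluorescence with signal-to-noise ratio from the scanned slide images.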 The note with it: higher = more signal.
A short description of test [3]: plasmodial surface anion channel blockers, osmotic lysis – cell-based, P. falciparum Indochina, OD700, 1 h, primary screen (AID 1154). The conditions noted are these: P. falciparum Indochina infected RBC osmotic lysis, higher = more signal, called active from +8 up or from −8 down.
A short description of test [4]: plasmodial surface anion channel blockers, osmotic lysis – cell-based, P. falciparum Indochina, OD700, 2 h, primary screen (AID 1155).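 Also: lysis reports solute entry through the parasite surface anion channel PSAC.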 The conditions noted are these: P. falciparum Indochina infected erythrocytes, higher = more signal, called active from +8 up or from −8 down.
Test [5] can be described thus: changes in parasitized red cell lysis, either direction – P. falciparum Indochina, OD700, 3 h, PSAC antagonist project, primary screen (AID 1156). The note with it: P. falciparum-infected erythrocytes, osmotic lysis, higher = more signal, called active from +8 up or from −8 down.
The nature of test [6]: plasmodial surface anion channel blockers, osmotic lysis – cell-based, P. falciparum Indochina, OD700, 18 h, primary screen (AID 1157). The conditions noted are these: P. falciparum Indochina infected erythrocytes, osmotic lysis OD700, 18 h; higher = more signal, called active from +8 up or from −8 down.
A short description of test [7]: S6 kinase pathway phospho-S6 level changes – cell-based, A549, cytoblot, luminescence, serum-stimulated, primary screen (AID 1158).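 Also: serum-stimulated A549 lung adenocarcinoma cells; signal is phosphorylated S6 detected by cytoblot immunostaining with HRP secondary.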 The note with it: 5 h, higher = more signal.
The target in test [8] is NADPH oxidase 2 (Homo sapiens) (UniProt P04839). Kind of test: compounds shifting NOX2 Amplex Red fluorescence – cell-based, HEK293-NOX2, PMA-stimulated, NOX inhibitor project, primary screen (AID 1159). Also: test concentration not given here. The conditions noted are these: 45 min, higher = more signal, called active from +8 up or from −8 down.
The target in test [9] is NADPH oxidase 4 (Homo sapiens) (UniProt Q9NPH5). Kind of test: compounds shifting NOX4 Amplex Red fluorescence – cell-based, HEK293-NOX4, tetracycline-induced, NOX inhibitor project, primary screen (AID 1160). The conditions noted are these: HEK293-NOX4, Amplex Red H2O2 fluorescence, 45 min; higher = more signal, called active from +8 up or from −8 down.
Test [10] has as its target NADPH oxidase 5 (Homo sapiens) (UniProt Q96PH1). Nature of the test: compounds shifting NOX5 Amplex Red fluorescence – cell-based, HEK293-NOX5, NOX inhibitor project, primary screen (AID 1161). The note with it: HEK293-NOX5, ionomycin, 45 min, higher = more signal.
Test [11] is described as follows: compound effects on lung adenocarcinoma cell viability – A549, calcein-AM fluorescence, 48 h, basal, profiling panel (AID 1162). Also: test concentration not given here. The note with it: higher = more signal.
The nature of test [12]: compound effects on differentiated 3T3-L1 adipocyte viability – cell-based, 3T3-L1 adipocytes, calcein-AM fluorescence, 48 h, basal, profiling panel (AID 1163). Also: test concentration not given here. The conditions noted are these: 3T3-L1 adipocytes viability, higher = more signal.
A short description of test [13]: compound effects on hepatocellular carcinoma cell viability – HepG2, calcein-AM fluorescence, 48 h, basal, profiling panel (AID 1164). Also: test concentration not given here. The note with it: higher = more signal.
Test [14] in a line: compound effects on multiple myeloma cell viability – MM1S, calcein-AM fluorescence, 48 h, basal, profiling panel (AID 1165).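 Also: viability of MM1S multiple myeloma cells under basal unstimulated conditions; test concentration not given here.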 The note with it: higher = more signal.
A short description of test [15]: calcein-AM signal in unstimulated myeloma cells – cell-based, calcein-AM fluorescence, 48 h, PK04 Diversity Set, profiling panel (AID 1166).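 Also: cells grown under basal conditions without added stimulus; test concentration not given here.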 The note with it: RPMI8226 myeloma viability, higher = more signal.
Test [16] can be described thus: JC-1 mitochondrial signal, unstimulated HepG2 cells – cell-based, JC-1 fluorescence, 24 h, 100 nL compound, profiling panel (AID 1167). Also: test concentration not given here. The note with it: HepG2 mitochondrial potential, higher = more signal.
The nature of test [17]: JC-1 mitochondrial signal, unstimulated adipocytes – cell-based, JC-1 fluorescence, 3T3-L1 adipocytes, 24 h, 100 nL compound, profiling panel (AID 1168). Also: test concentration not given here. The note with it: JC-1 mitochondrial fluorescence, higher = more signal, called active from +8 up or from −8 down.
Test [18] can be described thus: JC-1 mitochondrial signal, unstimulated myeloma cells – cell-based, JC-1 fluorescence, RPMI8226, 24 h, 100 nL compound, profiling panel (AID 1169). Also: test concentration not given here. The conditions noted are these: JC-1 mitochondrial potential fluorescence, higher = more signal.
Test [19] in a line: JC-1 mitochondrial signal, unstimulated MM1S myeloma – cell-based, JC-1 fluorescence, 24 h, 100 nL compound, profiling panel (AID 1170). Also: test concentration not given here. The conditions noted are these: MM1S mitochondrial potential, higher = more signal.
Test [20] can be described thus: resazurin metabolic signal in A549 cells – cell-based, resazurin fluorescence, 24 h, PK04 Diversity Set, profiling panel (AID 1171). Also: test concentration not given here. The conditions noted are these: A549 viability, higher = more signal, called active from +8 up or from −8 down.

Chain of NADPH oxidase 5 (Homo sapiens) (Q96PH1 whole entry, looked up): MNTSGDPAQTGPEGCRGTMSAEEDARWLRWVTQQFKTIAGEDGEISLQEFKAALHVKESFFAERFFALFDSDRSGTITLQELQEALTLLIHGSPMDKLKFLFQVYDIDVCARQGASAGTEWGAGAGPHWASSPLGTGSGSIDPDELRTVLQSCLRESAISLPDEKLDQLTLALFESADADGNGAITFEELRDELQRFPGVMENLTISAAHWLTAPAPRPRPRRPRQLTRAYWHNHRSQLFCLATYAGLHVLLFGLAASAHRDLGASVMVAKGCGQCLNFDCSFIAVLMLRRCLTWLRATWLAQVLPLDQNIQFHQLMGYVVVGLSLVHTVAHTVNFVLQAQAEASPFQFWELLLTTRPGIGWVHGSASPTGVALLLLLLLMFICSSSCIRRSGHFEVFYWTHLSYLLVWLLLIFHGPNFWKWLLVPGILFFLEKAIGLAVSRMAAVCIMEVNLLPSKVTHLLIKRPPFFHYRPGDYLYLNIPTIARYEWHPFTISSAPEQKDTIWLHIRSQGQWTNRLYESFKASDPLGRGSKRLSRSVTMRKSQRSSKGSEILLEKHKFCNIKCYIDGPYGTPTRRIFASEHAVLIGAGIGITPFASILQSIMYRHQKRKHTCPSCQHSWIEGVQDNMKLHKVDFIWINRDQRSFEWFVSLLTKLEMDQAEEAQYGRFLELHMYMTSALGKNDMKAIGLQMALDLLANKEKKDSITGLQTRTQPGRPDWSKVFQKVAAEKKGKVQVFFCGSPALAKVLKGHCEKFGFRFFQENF
Chain of NADPH oxidase 4 (Homo sapiens) (Q9NPH5 whole entry, looked up): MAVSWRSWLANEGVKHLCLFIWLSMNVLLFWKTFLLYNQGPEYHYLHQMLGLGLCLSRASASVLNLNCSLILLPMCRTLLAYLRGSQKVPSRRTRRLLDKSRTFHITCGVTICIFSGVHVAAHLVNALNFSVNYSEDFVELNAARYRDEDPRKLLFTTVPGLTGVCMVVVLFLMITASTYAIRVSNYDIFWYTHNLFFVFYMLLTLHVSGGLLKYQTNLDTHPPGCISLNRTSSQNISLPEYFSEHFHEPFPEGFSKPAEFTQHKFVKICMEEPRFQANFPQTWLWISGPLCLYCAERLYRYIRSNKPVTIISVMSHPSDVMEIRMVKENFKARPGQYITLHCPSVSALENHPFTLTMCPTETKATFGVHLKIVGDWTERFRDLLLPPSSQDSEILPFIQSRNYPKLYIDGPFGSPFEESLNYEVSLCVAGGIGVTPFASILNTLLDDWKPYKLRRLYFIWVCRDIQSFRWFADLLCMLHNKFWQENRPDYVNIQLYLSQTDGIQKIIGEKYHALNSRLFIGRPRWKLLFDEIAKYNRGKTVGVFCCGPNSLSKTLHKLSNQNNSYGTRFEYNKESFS
Chain of NADPH oxidase 2 (Homo sapiens) (P04839 whole entry, looked up): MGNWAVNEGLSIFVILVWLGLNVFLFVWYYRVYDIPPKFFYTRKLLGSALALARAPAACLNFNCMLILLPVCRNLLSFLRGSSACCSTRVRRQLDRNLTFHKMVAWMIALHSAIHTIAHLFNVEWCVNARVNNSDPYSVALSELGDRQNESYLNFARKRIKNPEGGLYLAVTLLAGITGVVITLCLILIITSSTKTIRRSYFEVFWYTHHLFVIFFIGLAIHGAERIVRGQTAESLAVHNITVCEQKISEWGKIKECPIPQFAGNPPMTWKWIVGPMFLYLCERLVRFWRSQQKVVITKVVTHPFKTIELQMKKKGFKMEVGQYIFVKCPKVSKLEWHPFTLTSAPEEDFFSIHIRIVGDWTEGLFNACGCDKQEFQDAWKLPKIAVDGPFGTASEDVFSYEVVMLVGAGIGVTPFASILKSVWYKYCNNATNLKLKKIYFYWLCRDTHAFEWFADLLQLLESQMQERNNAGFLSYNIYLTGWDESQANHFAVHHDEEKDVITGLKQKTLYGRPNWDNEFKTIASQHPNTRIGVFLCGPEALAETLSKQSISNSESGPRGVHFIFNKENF

On to `O=C1C2C=CC(C(O)c3ccc([N+](=O)[O-])cc3)N(Nc3ccc([N+](=O)[O-])cc3)C2C(=O)N1c1ccccc1` (stereo not given), for which the z-score in test [1] was -1.39 (inactive); in test [3], 12.9 (active); in [4], 1.96 (inactive); in [5] it was 0.958 (inactive); in test [6], 1.02 (inactive); in [7], -0.922. For the same compound, the z-score in test [8] was -1.24 (inactive); in [9], -2.87 (inactive); in test [10], -2.36; in test [11] it was -0.682; in test [12] it was -1.1; in [13], 0.0069. Further, the z-score in [14] is -0.0432; in [15], -1.81; in test [16] it was -2.27; in [17] it was -2.73 (inactive); in test [18] it was -1.01; in [19], -1.48. The z-score in test [20] is -0.402 (inactive). Also, the composite z-score in test [2] was 0.446.
For `CCOC(=O)CCN1C(=O)[C@H]2[C@H]3[C@H](O)[C@H](O)CC(=O)[C@H]3CC[C@H]2C1=O`, the z-score in test [1] was -1.98 (inactive); in test [3], -0.062 (inactive); in [4], -0.426 (inactive); in test [5], -0.451 (inactive); in test [6] it was -1.42 (inactive); in [7], 1.11. The z-score in test [8] was -0.513 (inactive); in test [9] it was 0.947 (inactive); in test [10], -0.00675; in test [11] it was -0.439; in [12] it was 1.43; in [13], 0.0368. In addition, the z-score in test [14] is -0.904; in test [15], -0.122; in [16] it was -0.103; in test [17], -0.237 (inactive); in test [18] it was 0.0295; in [19], -1.28. For the same compound, the z-score in test [20] was -0.125 (inactive). This compound also showed a composite z-score in [2] of -0.0984.
Consider `CC(C)[C@H](NC(=O)OC(C)(C)C)[C@@H](O)CC(=O)OC(C)(C)C`, for which the z-score in test [1] is -0.703 (inactive); in test [3] it was 0.775 (inactive); in test [4] it was 0.269 (inactive); in test [5], 0.835 (inactive); in [6], 0.128 (inactive); in [7] it was 0.242. In addition, the z-score in test [8] was 1.33 (inactive); in test [9], -1.02 (inactive); in [10] it was 1.04; in test [11], 0.403; in test [12], 1.24; in test [13], 0.026. Further, the z-score in test [14] is 0.793; in test [15], -0.229; in [16], 0.251; in test [17] it was -0.689 (inactive); in test [18] it was 0.62; in test [19], 1.06. For the same compound, the z-score in [20] is -1.54 (inactive). The compound further had a composite z-score in test [2] of -0.0197.
With `CCCCCN1CC=CC23O[C@@H]4C=CCOC(=O)[C@@H]4[C@H]2C(=O)N(C(CO)C(C)C)[C@@H]3C1=O` (stereo not given in full), the z-score in test [1] was 0.374 (inactive); in [3], 0.901 (inactive); in test [4], 0.661 (inactive); in test [5], 0.445 (inactive); in test [6], 0.307 (inactive); in test [7], -0.0997. The z-score in test [8] is 0.965 (inactive); in test [9], 0.694 (inactive); in [10], 1.24; in [11], -0.0343; in [12], -0.372; in [13] it was -0.0721. In addition, the z-score in [14] was 0.949; in test [15], 0.12; in test [16], -0.794; in test [17] it was 0.196 (inactive); in test [18], -0.0576; in test [19], 0.782. For the same compound, in test [20], the z-score is 0.0963 (inactive). For the same compound, the composite z-score in [2] was -0.0479.
With `CC(C)(C)N1C(=O)[C@H]2[C@H]3[C@H](O)[C@H](O)CC(=NO[C@@H]4O[C@H](CO)[C@@H](O)[C@H](O)[C@H]4O)[C@@H]3CC[C@H]2C1=O`, the z-score in test [1] was 0.383 (inactive); in test [3], 1.13 (inactive); in test [4], 0.0656 (inactive); in test [5] it was -0.689 (inactive); in test [6], 0.106 (inactive); in test [7] it was -0.345. For the same compound, the z-score was 1.01 (inactive) in [8]; -0.022 (inactive) in test [9]; -2.07 in test [10]; -0.504 in [11]; 0.346 in test [12]; 0.302 in [13]. Besides, the z-score is -0.739 in test [14]; -0.666 in [15]; -2.11 in [16]; -0.404 (inactive) in test [17]; -0.018 in test [18]; -1.03 in test [19]. In test [20], the z-score was -0.461 (inactive). Further, in [2], the composite z-score is -0.147.
